# Publication PMC4336329 (PLoS ONE, 2015)
# The whole screen tested about 310,000 compounds, of which about 14,000 (4.5%) showed an effect of 50% or more. Effects have a minus sign here. The list comes from a sample in which strong results are over-represented; it also holds similar structures and randomly drawn compounds.
# Biological target: human ether-à-go-go-related gene (hERG) potassium channel (human, UniProt Q12809)
# Test: primary screen, population patch clamp on CHO cells stably expressing hERG; higher = less effect of the substance
# 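Further: peak tail current of the secondary pulse compared with the same well before compound.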
# Chain of human ether-à-go-go-related gene (hERG) potassium channel (Q12809 whole entry, looked up): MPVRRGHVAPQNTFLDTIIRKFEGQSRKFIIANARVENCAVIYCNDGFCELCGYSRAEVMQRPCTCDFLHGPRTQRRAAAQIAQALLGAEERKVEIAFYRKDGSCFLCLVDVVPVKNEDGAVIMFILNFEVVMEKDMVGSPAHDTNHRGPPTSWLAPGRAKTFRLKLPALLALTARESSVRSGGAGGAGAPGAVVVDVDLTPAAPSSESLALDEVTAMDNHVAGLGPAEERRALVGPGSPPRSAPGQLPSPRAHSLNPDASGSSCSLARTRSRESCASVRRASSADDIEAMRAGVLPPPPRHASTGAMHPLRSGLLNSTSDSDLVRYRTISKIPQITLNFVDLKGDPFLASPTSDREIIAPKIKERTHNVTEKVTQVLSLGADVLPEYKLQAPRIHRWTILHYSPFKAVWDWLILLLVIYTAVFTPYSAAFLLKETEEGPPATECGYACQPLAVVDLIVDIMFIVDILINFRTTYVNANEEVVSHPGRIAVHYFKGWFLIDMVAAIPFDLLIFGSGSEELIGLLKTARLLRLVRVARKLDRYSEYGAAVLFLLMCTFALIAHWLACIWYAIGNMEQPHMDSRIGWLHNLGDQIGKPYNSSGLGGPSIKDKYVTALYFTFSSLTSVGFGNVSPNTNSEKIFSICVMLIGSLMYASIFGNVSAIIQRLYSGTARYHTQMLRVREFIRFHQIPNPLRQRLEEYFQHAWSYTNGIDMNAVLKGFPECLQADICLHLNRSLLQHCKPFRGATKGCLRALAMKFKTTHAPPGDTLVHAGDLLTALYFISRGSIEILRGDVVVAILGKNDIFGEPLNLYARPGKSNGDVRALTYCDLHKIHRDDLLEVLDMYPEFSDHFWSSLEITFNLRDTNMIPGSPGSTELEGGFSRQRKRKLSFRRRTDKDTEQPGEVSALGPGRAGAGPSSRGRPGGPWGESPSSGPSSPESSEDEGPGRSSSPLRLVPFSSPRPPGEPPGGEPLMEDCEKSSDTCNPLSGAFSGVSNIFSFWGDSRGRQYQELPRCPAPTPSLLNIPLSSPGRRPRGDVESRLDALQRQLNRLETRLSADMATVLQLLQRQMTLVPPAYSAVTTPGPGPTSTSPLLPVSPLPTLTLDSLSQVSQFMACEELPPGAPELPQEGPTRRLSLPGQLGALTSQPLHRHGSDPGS
row,SMILES,"hERG current change (%, negative = inhibition) at 10uM [%]"
1,O=C(NCC1CC1)c1cc(-c2ccccc2)nn1CC1CC(c2cccnc2)=NO1 (stereo not drawn),-25
2,COc1ccc(S(=O)(=O)NCCc2cc3ccc(C)c(C)c3[nH]c2=O)cc1,17.2
3,O=C(Nc1ccc(CN2CCCCC2)cc1)c1c(F)c(F)c(F)c(F)c1F,-56.5
4,CC(=O)Nc1ccc(S(=O)(=O)NC(C)C(=O)NCCc2ccc(F)cc2)cc1 (stereo not drawn),11.3
5,Cc1cc(OCC(=O)Nc2cccnc2)c2c(C)cc(=O)oc2c1,4.24
6,c1ccc(C2(CNc3ccccn3)CCCC2)cc1,-70.3
7,Cc1cc(NC(=O)C2CCCN2C(=O)Nc2cccc(Cl)c2)ccc1-n1cnnn1 (stereo not drawn),-48.3
8,Cc1ccc2c(c1)c1c(n2CCc2ccc(C)nc2)CCN(C)C1,-15.8
9,COc1ccc(OC)c(C2C(C(=O)c3cc4ccccc4o3)=C(O)C(=O)N2c2cc(C)on2)c1 (stereo not drawn),2.7
10,CC(C)=CCN1CCN(Cc2cnc(-c3ccccc3)s2)CC1CCO (stereo not drawn),-49.2
11,Cc1ccc(NC(=O)c2cccs2)cc1S(=O)(=O)Nc1cccc(Cl)c1,8.25
12,Cc1ccccc1C(=O)N1CCN(c2ccc(NC(=O)c3cccnc3)cc2)CC1,-23
13,COc1cccc(CC2(CO)CCCN(Cc3cn[nH]c3-c3ccccc3)C2)c1 (stereo not drawn),-49.9
14,CN1CCN(S(=O)(=O)c2ccc3c(c2)C(C)(C)C(=O)N3C)CC1,14.3
15,COc1ccccc1-c1nnc(SC(C(=O)c2c[nH]c3ccccc23)c2ccccc2)n1C (stereo not drawn),20.8
16,Cc1cc(C)cc(C(=O)OCC(=O)N2CCCC2)c1,9.79
17,COc1ccc(N2CCN(C(=S)NC(=O)c3cccs3)CC2)c([N+](=O)[O-])c1,-47.8
18,N#Cc1nc(-c2ccco2)oc1N1CCN(c2cccc(Cl)c2)CC1,-16.1
19,Cc1ccc(S(=O)(=O)N2CCC(C(=O)OCc3ccc([N+](=O)[O-])cc3)CC2)cc1,-69.8
20,O=C(c1ccc2nc3ccc(Cl)cc3c(=O)n2c1)N1CCC2(CC1)OCCO2,-40.3

row,SMILES,"hERG current change (%, negative = inhibition) at 10uM [%]"
1,CCOc1ccc(-c2cnc3n2CCCCC3)cc1,-63.3
2,CCOC(=O)c1c(C)n(-c2ccccc2)c2ccc(O)c(CN(C)C)c12.Cl,-30.7
3,COc1cc(OC)cc(C(=O)NC2CCN(CCCOc3ccccc3)CC2)c1,-70.2
4,Cc1cc(C)n(-c2cc(N3CCN(C(=O)c4ccc(C(C)(C)C)cc4)CC3)ccc2[N+](=O)[O-])n1,-34.4
5,O=C(c1cccn2c(=O)c3cc(Br)ccc3nc12)N1CCC2(CC1)OCCO2,-37
6,O=C(Cn1cnc([N+](=O)[O-])c1)Nc1ccccc1C(F)(F)F,-14.3
7,COc1ccc(CCC(=O)NCCOc2ccc(Cl)cc2)cc1,-7.98
8,CC(NC(=O)COC(=O)c1ccc([N+](=O)[O-])s1)c1ccccc1 (stereo not drawn),-20.8
9,CCn1c(SCC(=O)N/N=C/C(C)=C/c2ccco2)nnc1-c1ccccc1,-55.1
10,COc1cccc(NC(=O)C(Cc2ccccc2)n2cccc2)c1 (stereo not drawn),-17
11,CC1CN(c2nn3c(=O)c4ccccc4nc3c3ccccc23)CC(C)O1 (stereo not drawn),-25.7
12,CCOC(=O)c1[nH]c(C)c(C(=O)OCC(=O)N2c3ccccc3CC2C)c1C (stereo not drawn),-0.0968
13,CC1CCN(c2oc(-c3ccccc3F)nc2C#N)CC1,-10.7
14,CCCn1c(N)c(C(c2ccc(C(=O)OC)cc2)N2CCN(c3ccccc3)CC2)c(=O)[nH]c1=O (stereo not drawn),-9.93
15,CC(=O)N1CCN(S(=O)(=O)c2cccc(C(=O)N(Cc3ccccc3)c3ccc(C)cc3)c2)CC1,-61.2
16,N#CC1(N2CCN(C(=O)c3ccccc3)CC2)CCCCC1,30.1
17,CN1CCN(S(=O)(=O)c2cccc(C(=O)Nc3cccc(S(N)(=O)=O)c3)c2)CC1,12.8
18,CCOc1ccc2nc(SCC(=O)Nc3ccc4[nH]c(=O)[nH]c4c3)[nH]c2c1,27
19,O=C(O)c1ccc(-n2cncn2)c([N+](=O)[O-])c1,11.6
20,COc1ccc(-n2nc(C(=O)NCC(=O)N3CCN(c4ccccn4)CC3)c3ccccc3c2=O)cc1,-34.3

row,SMILES,"hERG current change (%, negative = inhibition) at 10uM [%]"
1,COc1ccccc1N1CCN(C(=O)Nc2cccc(C)c2)CC1,-3.99
2,Cc1ccc(N2C(=O)N(CC(=O)Nc3cccc(Cl)c3)C(=O)C2C)cc1 (stereo not drawn),-14.9
3,COc1ccccc1NC(=O)COc1coc(CN2CCN(c3ccccc3)CC2)cc1=O,-60
4,CCOc1cc(/C=N\NC(=O)CC(=O)NCCc2ccccc2)ccc1O,1.94
5,CCC1(c2ccccc2)NC(=O)N(CC(=O)Nc2cc(Cl)ccc2N2CCOCC2)C1=O (stereo not drawn),-11.2
6,COc1ccc(-n2c(C)c([N+](=O)[O-])c3ccc(O)c(CN(C)C)c32)cc1,-57.6
7,O=c1c(C=NCc2cccs2)c(O)n(C2CCCCC2)c(=O)n1C1CCCCC1,8.72
8,O=C(COc1ccc(S(=O)(=O)N2CCOCC2)cc1)N1CCc2ccccc2C1,-55.9
9,CCCCN(CC)C(=O)c1cc2cc3ccc(OC)cc3nc2o1,-38.8
10,Cc1cc(C)cc(OCC(O)CN2CCC(CN3C(=O)c4cccc5cccc(c45)C3=O)CC2)c1.Cl (stereo not drawn),-70
11,O=C(NCc1ccc2c(c1)OCO2)c1ccccc1Cl,-2.6
12,COc1ccc(-n2cnnc2SCC(=O)Nc2cc(S(=O)(=O)N3CCCCC3)ccc2C)cc1,-84
13,O=C(Cc1ccc(Cl)cc1Cl)OCC(=O)N1CCN(C(=O)c2ccco2)CC1,-57.6
14,N#C/C(=C\c1cn(-c2ccccc2)nc1-c1cccnc1)c1nnc2n1CCCCC2,-63.2
15,COc1ccc(-c2nnc(N3CCCCC3)c3ccccc23)cc1,-47.3
16,CC12CCC(=O)N1C(C(=O)Nc1ccc(Cl)c(S(=O)(=O)N3CCCCC3)c1)CS2 (stereo not drawn),-34.3
17,COC(=O)c1ccccc1NC(=O)CN1CCCCCC1,8
18,CN(Cc1cnccn1)C(=O)C1CCC(=O)N(CCc2ccccc2)C1 (stereo not drawn),19.7
19,CCOC(=O)C1(CCc2ccccc2)CCN(C(=O)CCn2cnnn2)CC1,-43.2
20,CCOC(=O)c1sc(NC(=O)c2sc(C)nc2C)nc1C,-4.49
